Among the data in PubChem BioAssay AID588405 (Sanford-Burnham Center for Chemical Genomics, 2011) are inhibition values, retold here.

The whole screen tested about 360,000 compounds, of which about 6,200 (1.7%) were called active. Only a selection was taken, and actives are over-represented in it overall. Unmarked numbers belong to inactive results.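 How the source made its calls: active means inhibition of at least 50% at 20 µM; inactive means the rest.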

The experiment can be described thus: inhibition of PEG-3 promoter activity – cell-based, HeLa, luciferase luminescence, primary screen (AID 588405). The conditions noted are these: HeLa PEG-Prom luciferase reporter, overnight, at 20 µM, hits give high values.
By inhibition is commonly meant the change of the read-out against control, counted positive when it falls. In the case of `CCOC(=O)[C@H]1Nc2ccc(Cl)cc2[C@@H]2[C@H]1C1CC(c3ccccc31)N2C(=O)OCc1ccccc1` (some centres undefined), the inhibition was 26.4%. For `Brc1ccc(-c2noc(-c3ccccc3)n2)o1` the value was -291%; for `CC1(C(=O)NS(=O)(=O)c2ccc(C#N)cc2)CCN1C(=O)c1ccc(C2CCCCC2)cc1` (centres undefined), -8.94%. Next, `CCc1ccc(C2N3CC4([N+](=O)[O-])CN2CC([N+](=O)[O-])(C3)C4(C)C)cc1` (centres undefined): 27.3%; `COc1ccc(NC(=O)C(C)SCc2ccccc2)cc1` (centres undefined): -27.6%; `COc1ccc(NC(=O)/C(Cl)=C(/Cl)S(=O)Cc2ccc(C)cc2)cn1` (centres undefined): 109% (active). For `Cc1ccc(NC(=O)[C@H](Cc2ccccc2)NC(=O)CC[C@H]2O[C@@H](n3ccc(=O)[nH]c3=O)[C@H](O)[C@@H]2O)cc1C` the value was 4.14%; for `COc1ccc(-c2cc3c(c4c2ccn4C)C2CCC3C2)cn1` (centres undefined), -6.53%; for `CCc1nc2c(OCCOc3ccccc3)cccn2c1N(C)C(=O)c1cccs1`, 30.3%. `Cc1nc(C(F)(F)F)ccc1C(=O)N1CCC1(C)C(=O)NS(=O)(=O)c1ccccc1` (centres undefined): the inhibition was 11.6%. Consider `Cc1ccc(O)c(/C=N/NC(=O)COc2ccc3c(C)cc(=O)oc3c2)c1`, for which the inhibition is 66.5% (active). In the case of `CNc1cnc(-c2cc(OC)c(OC)c(OC)c2)cn1`, the inhibition is -13.3%.

As to `O=S1(=O)CCN(C2CCCCCCCCCCC2)CC1`, the inhibition is 0.61%.

For the compound `CCOC(=O)c1ccccc1NC(=O)CSc1nc2c(sc(=S)n2CC)c(=O)[nH]1`, the inhibition was 8.72%.

Consider `CCCc1nc2c3ccccc3ccn2c1Cc1ccccc1C(F)(F)F`, for which the inhibition was -16%. For `CCCOc1ccc(C(=O)C(CCC(CNCC)C(=O)c2ccc(OCCC)cc2)CNCC)cc1` (centres undefined) the value was 116% (active); for `O=C(C1=C(O)C(=O)N(CCOCCO)C1c1ccccn1)c1cccs1` (centres undefined), -2.88%.

Turning to `Cc1cccc(N2CC(C(=O)Nc3ccccc3N3CCCC3)CC2=O)c1C` (centres undefined), the inhibition was 20.1%. Consider `O=C(O)C#Cc1cccc2ccccc12`, for which the inhibition is 12.5%. For `COc1cccc(-c2cc3nc(NCc4ccccc4OC)n(C)c(=O)c3s2)c1` the value was -50%. In the case of `CC=CCn1c(SCCCc2ccccc2)nc2c1c(=O)[nH]c(=O)n2C`, the inhibition is 0.45%. In the case of `O=C(/C=C/c1ccc([N+](=O)[O-])o1)NNC(=O)c1ccc(F)cc1`, the inhibition was 99.4% (active). Take `Cc1ccc(-c2nc3ccc(Cl)cn3c2Cc2ccccc2)cc1`: the inhibition was -130%. For `COc1ccc(-c2cc(NC(C)=O)c3ncc(-c4cc(OC)c(OC)c(OC)c4)n3c2)cn1` the value was 9.76%.
